These results are taken from ChEMBL document CHEMBL5606460, “ASAP - DENV-2 NS2B-NS3 protease fluorescence single point” (2024).

This assay addresses Genome polyprotein (dengue virus type 2) (UniProt P29990).
[1] abbreviates: Thailand/16681/1984, Concentration 25.0 uM, Number of replicates 1.0.

In all, about 2,000 compounds went through this assay and about 110 (5.5%) showed an effect of 50% or more. The entries come from a sample that favours strong results as a whole.

Take `Cc1cc(CO)c2cccc(Cc3ccccc3NC(=O)[C@H](N)CCO)c2n1`: the inhibition (Thailand/16681/1984, Concentration 49.95 uM, Number of replicates 2.0, Standard deviation 1.1804730410904682 %) was -2.49% and the inhibition (Thailand/16681/1984, Concentration 99.9 uM, Number of replicates 2.0, Standard deviation 1.1029287785847963 %) was -0.758%.
With `Cc1cc(CO)c2cccc(Nc3cc(C)on3)c2n1`, the inhibition (Thailand/16681/1984, Concentration 49.95 uM, Number of replicates 2.0, Standard deviation 1.3194982141200182 %) was found to be 1.66% and the inhibition (Thailand/16681/1984, Concentration 99.9 uM, Number of replicates 2.0, Standard deviation 1.2714193652686099 %) came to 2.71%.
As for `Cc1cc(CO)c2cccc(NC(=O)COc3cccc(CN)c3)c2n1`, the inhibition reads like this: (Thailand/16681/1984, Concentration 49.95 uM, Number of replicates 2.0, Standard deviation 1.546456211659181 %) 9.18%; (Thailand/16681/1984, Concentration 99.9 uM, Number of replicates 2.0, Standard deviation 0.8863913825569767 %) 7.18%.
Turning to `Cc1cc(CO)c2cccc(NC(=O)Cc3cccc(CN)c3)c2n1`, the inhibition runs as follows: (Thailand/16681/1984, Concentration 49.95 uM, Number of replicates 2.0, Standard deviation 1.2018993187616485 %) 15.4%; (Thailand/16681/1984, Concentration 99.9 uM, Number of replicates 2.0, Standard deviation 0.39117400474888586 %) 23.6%.
As to `Cc1cc(CO)c2cccc(Cc3ccccc3NC(=O)[C@@H](N)CC(N)=O)c2n1`, the inhibition (Thailand/16681/1984, Concentration 49.95 uM, Number of replicates 2.0, Standard deviation 0.9388389208439332 %) stood at 28.9% and the inhibition (Thailand/16681/1984, Concentration 99.9 uM, Number of replicates 2.0, Standard deviation 1.1783962129832455 %) was determined as 59.7%.
Take `Cc1cc(CO)c2cccc(CC(=O)Nc3cc(O)[nH]n3)c2n1`: the inhibition runs as follows: (Thailand/16681/1984, Concentration 49.95 uM, Number of replicates 2.0, Standard deviation 0.30186854167697036 %) 9.85%; (Thailand/16681/1984, Concentration 99.9 uM, Number of replicates 2.0, Standard deviation 0.4943454438060974 %) 27.1%.
Consider `Cc1cc(CO)c2cccc(NC(=O)[C@@H](N)CCN)c2n1`, for which the inhibition (Thailand/16681/1984, Concentration 49.95 uM, Number of replicates 2.0, Standard deviation 3.3658560886244877 %) is -1.14% and the inhibition (Thailand/16681/1984, Concentration 99.9 uM, Number of replicates 2.0, Standard deviation 3.0766976877592507 %) was -5.81%.
Turning to `Cc1cc(Cl)c2cccc(NC(=O)[C@@H]3CCCC[C@H]3N)c2n1`, for the setting “Thailand/16681/1984, Concentration 99.9 uM, Number of replicates 2.0, Standard deviation 1.2808103574664134 %”, the inhibition is -9.95%.
On to `Cc1nc(Cl)c(NC(=O)C2CCN(c3ccc(C=O)cc3)CC2)c(Cl)n1`, for which, under setting [1], the inhibition turned out to be 12.8%.
`CC(C)(CO)NC(=O)c1cc(Cl)cc(NC(=O)Cn2cnccc2=O)c1`: the inhibition (Thailand/16681/1984, Concentration 49.5 uM, Number of replicates 2.0, Standard deviation 0.3718016272993385 %) was -3.9%; the inhibition (Thailand/16681/1984, Concentration 99.01 uM, Number of replicates 2.0, Standard deviation 1.0416819516575477 %) was -5.97%; the inhibition (Thailand/16681/1984, Concentration 198.0 uM, Number of replicates 2.0, Standard deviation 1.29652000519297 %) was -5.4%.
Take `O=Cc1ccc(N2CCC(C(=O)N3CCN(C(=O)C(F)(F)F)CC3)CC2)cc1`: under setting [1], the inhibition stood at 8.59%.
As to `Cc1n[nH]c(CC(=O)N2CCC[C@H](n3cnc(C(N)=O)n3)C2)n1`, the inhibition reads like this: (Thailand/16681/1984, Concentration 49.5 uM, Number of replicates 2.0, Standard deviation 0.8615620840433298 %) -1.22%; (Thailand/16681/1984, Concentration 99.01 uM, Number of replicates 2.0, Standard deviation 0.2938998370290156 %) -1.99%; (Thailand/16681/1984, Concentration 198.0 uM, Number of replicates 2.0, Standard deviation 1.103757347430939 %) -0.94%.
Consider `Cn1cc(NC(=O)c2ccccc2C(F)(F)F)c(-c2cnn(C)n2)n1`, for which the inhibition reads like this: (Thailand/16681/1984, Concentration 49.5 uM, Number of replicates 2.0, Standard deviation 0.32036291597833877 %) -2.97%; (Thailand/16681/1984, Concentration 99.01 uM, Number of replicates 2.0, Standard deviation 1.175972600606475 %) -3.46%; (Thailand/16681/1984, Concentration 198.0 uM, Number of replicates 2.0, Standard deviation 1.0582279614459547 %) -3.2%.
`O=Cc1ccc(N2CCC(C(=O)Nc3ccc4scnc4c3)CC2)cc1`: the inhibition under setting [1] was 13%.
For `O[C@]1(C(F)(F)F)CC[C@H](CNCc2nnc3ccccn23)CC1`, the inhibition was 4.51% (Thailand/16681/1984, Concentration 49.5 uM, Number of replicates 2.0, Standard deviation 2.244095461971029 %); 4.61% (Thailand/16681/1984, Concentration 99.01 uM, Number of replicates 2.0, Standard deviation 1.4092400656614155 %); 1.75% (Thailand/16681/1984, Concentration 198.0 uM, Number of replicates 2.0, Standard deviation 2.783814769891106 %).
Consider `CCc1nc([C@@H](C)NC(=O)c2ccc(O)c(NC(=O)c3ccncc3F)c2C)n[nH]1`, for which the inhibition (Thailand/16681/1984, Concentration 49.5 uM, Number of replicates 2.0, Standard deviation 0.640305880758115 %) is -3.94%; the inhibition (Thailand/16681/1984, Concentration 99.01 uM, Number of replicates 2.0, Standard deviation 0.7647439452243474 %) was -3.61%; the inhibition (Thailand/16681/1984, Concentration 198.0 uM, Number of replicates 2.0, Standard deviation 1.5490355987880475 %) is -3.27%.
Turning to `Cc1cn2nnc(C(=O)N[C@H]3CCCCn4c3n[nH]c4=O)c2c(=O)[nH]1`, the inhibition was -0.501% (Thailand/16681/1984, Concentration 49.5 uM, Number of replicates 2.0, Standard deviation 0.2359641679366373 %); -0.563% (Thailand/16681/1984, Concentration 99.01 uM, Number of replicates 2.0, Standard deviation 0.10523355791430405 %); -1.4% (Thailand/16681/1984, Concentration 198.0 uM, Number of replicates 2.0, Standard deviation 0.06258385535382655 %).
For the compound `O=Cc1ccc(N2CCC(C(=O)Nc3nnc(C(F)(F)F)s3)CC2)cc1`, under setting [1], the inhibition turned out to be 12.7%.
`O=Cc1ccc(N2CCC(C(=O)N3CCNC(=O)C34CCCCC4)CC2)cc1`: the inhibition under setting [1] was determined as 13.7%.
On the same count and under the same terms, for `CCCCN(Cc1ccc(F)cc1)C(=O)C1CCN(c2ccc(C=O)cc2)CC1` the value was 16.4%.
For `COc1cc(C(=O)Nc2cnc3ccccc3c2)nc(N2CCNCC2)n1`, the inhibition (Thailand/16681/1984, Concentration 49.5 uM, Number of replicates 2.0, Standard deviation 9.540542197549359 %) came to 4.46%; the inhibition (Thailand/16681/1984, Concentration 99.01 uM, Number of replicates 2.0, Standard deviation 4.349736840709832 %) was 6.31%; the inhibition (Thailand/16681/1984, Concentration 198.0 uM, Number of replicates 2.0, Standard deviation 5.514135579540427 %) was 7.41%.
Take `O=Cc1ccc(N2CCC(C(=O)N3CCCN(c4ccc(C(F)(F)F)cn4)CC3)CC2)cc1`: under setting [1], the inhibition amounted to 9.22%.
On to `Cc1cc(CO)c2cccc(Cc3cccc(NC(=O)c4cc(C(=O)O)[nH]n4)c3)c2n1`, for which the inhibition reads like this: (Thailand/16681/1984, Concentration 49.95 uM, Number of replicates 2.0, Standard deviation 0.024232414845035546 %) 4.13%; (Thailand/16681/1984, Concentration 99.9 uM, Number of replicates 2.0, Standard deviation 0.7422093740247248 %) 7.91%.
In the case of `COCc1cc(-c2ccccc2C(=O)Nc2cnn(C)c2)ccn1`, the inhibition was -5.45% (Thailand/16681/1984, Concentration 49.5 uM, Number of replicates 2.0, Standard deviation 1.4111132401966338 %); -5.34% (Thailand/16681/1984, Concentration 99.01 uM, Number of replicates 2.0, Standard deviation 1.6255328031848963 %); -4.12% (Thailand/16681/1984, Concentration 198.0 uM, Number of replicates 2.0, Standard deviation 0.730186058256325 %).
On to `O=Cc1ccc(N2CCC(C(=O)NCC(=O)Nc3ccc(F)c(F)c3)CC2)cc1`, for which the inhibition under setting [1] worked out at 14.1%.

One may read the inhibition as the drop in the measured response relative to a control, in per cent.
